Test results from ChEMBL document CHEMBL1961873, “Compounds: GSK PKIS; Assays: Nanosyn kinase panel” (2012).

Legend:
[1] = target: Ribosomal protein S6 kinase alpha-6 (Homo sapiens) (UniProt Q9UK32); details: at 1 µM;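 also: each value is a mean inhibition of RSK4 from a GSK PKIS panel screen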
[2] = target: T1, Serine/threonine-protein kinase Sgk1 (Homo sapiens) (UniProt O00141); details: at 0.1 µM
T1 sequence (whole entry): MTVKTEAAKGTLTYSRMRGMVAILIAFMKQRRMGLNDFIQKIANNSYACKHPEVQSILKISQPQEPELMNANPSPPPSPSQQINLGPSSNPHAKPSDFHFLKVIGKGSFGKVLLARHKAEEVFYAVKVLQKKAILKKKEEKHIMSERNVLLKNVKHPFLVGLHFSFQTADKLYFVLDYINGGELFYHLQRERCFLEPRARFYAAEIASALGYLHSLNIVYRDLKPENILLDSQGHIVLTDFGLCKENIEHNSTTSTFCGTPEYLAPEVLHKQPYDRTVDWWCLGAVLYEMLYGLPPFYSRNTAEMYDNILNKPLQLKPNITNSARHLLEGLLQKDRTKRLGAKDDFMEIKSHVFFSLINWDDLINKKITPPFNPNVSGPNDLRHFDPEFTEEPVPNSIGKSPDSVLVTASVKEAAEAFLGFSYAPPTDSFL

[3] = target: T1, Serine/threonine-protein kinase Sgk1 (Homo sapiens); details: at 1 µM
[4] = target: T2, Serine/threonine-protein kinase Sgk2 (Homo sapiens) (UniProt Q9HBY8); details: at 0.1 µM
T2 sequence (whole entry): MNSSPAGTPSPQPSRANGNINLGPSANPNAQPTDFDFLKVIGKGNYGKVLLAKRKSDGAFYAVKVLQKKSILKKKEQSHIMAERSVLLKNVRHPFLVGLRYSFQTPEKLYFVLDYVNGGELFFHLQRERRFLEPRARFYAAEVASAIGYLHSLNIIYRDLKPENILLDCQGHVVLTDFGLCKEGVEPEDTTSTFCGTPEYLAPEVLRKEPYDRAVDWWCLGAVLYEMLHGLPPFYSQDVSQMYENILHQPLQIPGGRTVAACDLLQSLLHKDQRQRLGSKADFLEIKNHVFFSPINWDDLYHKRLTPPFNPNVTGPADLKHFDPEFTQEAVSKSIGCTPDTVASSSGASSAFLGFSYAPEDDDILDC

[5] = target: T2, Serine/threonine-protein kinase Sgk2 (Homo sapiens); details: at 1 µM
[6] = target: T3, Serine/threonine-protein kinase Sgk3 (Homo sapiens) (UniProt Q96BR1); details: at 0.1 µM
T3 sequence (whole entry): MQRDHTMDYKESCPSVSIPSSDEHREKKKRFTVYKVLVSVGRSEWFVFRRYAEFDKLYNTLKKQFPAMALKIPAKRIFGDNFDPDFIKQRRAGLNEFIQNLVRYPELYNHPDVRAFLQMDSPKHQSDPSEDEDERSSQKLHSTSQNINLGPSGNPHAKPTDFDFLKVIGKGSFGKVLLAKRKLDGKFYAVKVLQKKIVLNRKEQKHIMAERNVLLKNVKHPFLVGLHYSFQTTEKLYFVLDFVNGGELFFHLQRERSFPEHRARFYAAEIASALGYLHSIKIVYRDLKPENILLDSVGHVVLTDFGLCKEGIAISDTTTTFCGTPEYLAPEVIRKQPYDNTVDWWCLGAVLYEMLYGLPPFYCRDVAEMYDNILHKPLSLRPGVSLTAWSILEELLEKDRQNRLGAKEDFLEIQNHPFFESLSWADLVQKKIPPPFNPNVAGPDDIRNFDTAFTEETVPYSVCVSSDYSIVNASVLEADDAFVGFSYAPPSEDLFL

[7] = target: T3, Serine/threonine-protein kinase Sgk3 (Homo sapiens); details: at 1 µM
[8] = target: 5'-AMP-activated protein kinase catalytic subunit alpha-1 (Homo sapiens) (UniProt Q13131); details: at 0.1 µM
[9] = target: 5'-AMP-activated protein kinase catalytic subunit alpha-1 (Homo sapiens) (UniProt Q13131); details: at 1 µM
[10] = target: 5'-AMP-activated protein kinase catalytic subunit alpha-2 (Homo sapiens) (UniProt P54646); details: at 0.1 µM
[11] = target: 5'-AMP-activated protein kinase catalytic subunit alpha-2 (Homo sapiens) (UniProt P54646); details: at 1 µM
[12] = target: T4, NUAK family SNF1-like kinase 1 (Homo sapiens) (UniProt O60285); details: at 0.1 µM
T4 sequence (whole entry): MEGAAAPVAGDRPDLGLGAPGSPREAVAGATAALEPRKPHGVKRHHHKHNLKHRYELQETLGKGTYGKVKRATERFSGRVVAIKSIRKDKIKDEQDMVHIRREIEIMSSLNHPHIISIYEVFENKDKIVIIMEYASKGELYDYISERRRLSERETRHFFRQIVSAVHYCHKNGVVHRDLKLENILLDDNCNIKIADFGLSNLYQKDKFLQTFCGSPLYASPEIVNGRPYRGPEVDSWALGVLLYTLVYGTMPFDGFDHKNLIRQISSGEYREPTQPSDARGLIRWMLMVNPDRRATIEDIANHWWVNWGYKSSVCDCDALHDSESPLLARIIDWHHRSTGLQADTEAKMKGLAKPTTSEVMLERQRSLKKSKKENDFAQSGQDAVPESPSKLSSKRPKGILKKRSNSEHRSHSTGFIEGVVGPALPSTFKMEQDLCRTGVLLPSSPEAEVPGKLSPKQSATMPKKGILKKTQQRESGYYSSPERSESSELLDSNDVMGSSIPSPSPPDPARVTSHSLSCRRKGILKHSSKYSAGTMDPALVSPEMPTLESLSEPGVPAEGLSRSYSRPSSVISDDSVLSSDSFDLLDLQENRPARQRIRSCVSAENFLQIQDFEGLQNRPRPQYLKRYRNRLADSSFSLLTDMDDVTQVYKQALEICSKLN

[13] = target: T4, NUAK family SNF1-like kinase 1 (Homo sapiens); details: at 1 µM
[14] = target: T5, Serine/threonine-protein kinase BRSK1 (Homo sapiens) (UniProt Q8TDC3); details: at 0.1 µM
T5 sequence (whole entry): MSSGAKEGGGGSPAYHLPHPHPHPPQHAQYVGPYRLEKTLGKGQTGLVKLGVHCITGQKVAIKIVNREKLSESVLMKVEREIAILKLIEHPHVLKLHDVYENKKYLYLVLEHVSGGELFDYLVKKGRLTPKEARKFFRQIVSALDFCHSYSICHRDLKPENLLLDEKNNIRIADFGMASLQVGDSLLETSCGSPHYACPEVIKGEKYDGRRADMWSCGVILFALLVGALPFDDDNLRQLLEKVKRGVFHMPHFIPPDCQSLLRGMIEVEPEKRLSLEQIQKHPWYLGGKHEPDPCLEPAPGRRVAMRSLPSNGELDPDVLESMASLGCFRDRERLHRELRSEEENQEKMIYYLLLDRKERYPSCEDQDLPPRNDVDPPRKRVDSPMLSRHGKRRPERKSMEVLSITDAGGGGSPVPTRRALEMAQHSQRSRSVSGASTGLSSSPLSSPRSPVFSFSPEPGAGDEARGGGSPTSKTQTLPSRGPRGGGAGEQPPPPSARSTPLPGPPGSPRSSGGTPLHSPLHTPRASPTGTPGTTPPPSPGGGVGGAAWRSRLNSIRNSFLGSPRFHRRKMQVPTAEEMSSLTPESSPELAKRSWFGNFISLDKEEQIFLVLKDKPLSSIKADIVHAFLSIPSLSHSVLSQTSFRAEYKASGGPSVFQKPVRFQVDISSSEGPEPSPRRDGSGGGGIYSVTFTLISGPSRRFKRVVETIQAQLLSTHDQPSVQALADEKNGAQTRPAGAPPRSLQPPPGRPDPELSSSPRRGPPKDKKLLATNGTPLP

[15] = target: T5, Serine/threonine-protein kinase BRSK1 (Homo sapiens); details: at 1 µM
[16] = target: T6, Serine/threonine-protein kinase BRSK2 (Homo sapiens) (UniProt Q8IWQ3); details: at 0.1 µM
T6 sequence (whole entry): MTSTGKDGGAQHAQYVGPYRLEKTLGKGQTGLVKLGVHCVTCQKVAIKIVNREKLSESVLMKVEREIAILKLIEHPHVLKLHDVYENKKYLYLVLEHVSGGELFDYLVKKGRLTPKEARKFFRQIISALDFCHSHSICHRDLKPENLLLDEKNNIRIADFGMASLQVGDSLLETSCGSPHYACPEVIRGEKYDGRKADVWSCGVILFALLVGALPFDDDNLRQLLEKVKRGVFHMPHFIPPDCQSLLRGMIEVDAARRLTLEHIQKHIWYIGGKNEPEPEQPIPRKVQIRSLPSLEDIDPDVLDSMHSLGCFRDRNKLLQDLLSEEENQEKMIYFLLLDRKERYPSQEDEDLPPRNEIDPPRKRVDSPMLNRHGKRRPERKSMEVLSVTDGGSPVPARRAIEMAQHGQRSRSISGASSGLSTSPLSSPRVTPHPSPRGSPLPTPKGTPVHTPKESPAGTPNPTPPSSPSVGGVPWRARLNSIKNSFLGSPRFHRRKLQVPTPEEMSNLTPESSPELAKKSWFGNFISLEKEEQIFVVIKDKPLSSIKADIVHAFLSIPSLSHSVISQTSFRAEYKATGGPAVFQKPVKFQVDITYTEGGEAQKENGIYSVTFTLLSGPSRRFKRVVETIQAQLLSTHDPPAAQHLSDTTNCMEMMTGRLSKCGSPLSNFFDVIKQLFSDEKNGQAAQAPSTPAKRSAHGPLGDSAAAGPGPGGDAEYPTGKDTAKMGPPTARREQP

[17] = target: T6, Serine/threonine-protein kinase BRSK2 (Homo sapiens); details: at 1 µM
[18] = target: Calcium/calmodulin-dependent protein kinase type 1D (Homo sapiens) (UniProt Q8IU85); details: at 0.1 µM
[19] = target: Calcium/calmodulin-dependent protein kinase type 1D (Homo sapiens) (UniProt Q8IU85); details: at 1 µM
[20] = target: Calcium/calmodulin-dependent protein kinase type II subunit alpha (Homo sapiens) (UniProt Q9UQM7); details: at 0.1 µM;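 also: reported values are averages (mean inhibition of CAMK2A)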
Calcium/calmodulin-dependent protein kinase type II subunit alpha (Homo sapiens), sequence (Q9UQM7 whole entry): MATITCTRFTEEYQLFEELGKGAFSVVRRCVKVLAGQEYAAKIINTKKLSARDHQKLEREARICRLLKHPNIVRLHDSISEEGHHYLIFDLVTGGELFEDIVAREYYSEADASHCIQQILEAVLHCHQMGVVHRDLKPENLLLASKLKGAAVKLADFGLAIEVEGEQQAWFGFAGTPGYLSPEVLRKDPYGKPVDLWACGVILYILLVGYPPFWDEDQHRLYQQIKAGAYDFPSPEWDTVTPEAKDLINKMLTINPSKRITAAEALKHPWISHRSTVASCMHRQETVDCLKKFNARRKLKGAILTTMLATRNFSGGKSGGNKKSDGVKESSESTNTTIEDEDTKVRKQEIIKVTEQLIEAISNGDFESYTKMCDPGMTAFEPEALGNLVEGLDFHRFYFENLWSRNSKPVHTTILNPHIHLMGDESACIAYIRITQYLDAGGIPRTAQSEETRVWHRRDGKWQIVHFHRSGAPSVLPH

Calcium/calmodulin-dependent protein kinase type 1D (Homo sapiens), sequence (Q8IU85 whole entry, looked up): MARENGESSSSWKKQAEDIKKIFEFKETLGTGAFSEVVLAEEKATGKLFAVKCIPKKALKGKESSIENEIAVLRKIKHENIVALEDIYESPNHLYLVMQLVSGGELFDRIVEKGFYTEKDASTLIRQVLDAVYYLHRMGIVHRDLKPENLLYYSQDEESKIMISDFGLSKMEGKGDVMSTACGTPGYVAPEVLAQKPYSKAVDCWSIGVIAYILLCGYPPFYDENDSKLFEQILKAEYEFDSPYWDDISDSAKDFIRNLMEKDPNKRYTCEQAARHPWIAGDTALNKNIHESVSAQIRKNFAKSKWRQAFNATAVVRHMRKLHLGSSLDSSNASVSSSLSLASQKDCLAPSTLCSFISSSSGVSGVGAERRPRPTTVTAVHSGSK
Ribosomal protein S6 kinase alpha-6 (Homo sapiens), sequence (Q9UK32 whole entry): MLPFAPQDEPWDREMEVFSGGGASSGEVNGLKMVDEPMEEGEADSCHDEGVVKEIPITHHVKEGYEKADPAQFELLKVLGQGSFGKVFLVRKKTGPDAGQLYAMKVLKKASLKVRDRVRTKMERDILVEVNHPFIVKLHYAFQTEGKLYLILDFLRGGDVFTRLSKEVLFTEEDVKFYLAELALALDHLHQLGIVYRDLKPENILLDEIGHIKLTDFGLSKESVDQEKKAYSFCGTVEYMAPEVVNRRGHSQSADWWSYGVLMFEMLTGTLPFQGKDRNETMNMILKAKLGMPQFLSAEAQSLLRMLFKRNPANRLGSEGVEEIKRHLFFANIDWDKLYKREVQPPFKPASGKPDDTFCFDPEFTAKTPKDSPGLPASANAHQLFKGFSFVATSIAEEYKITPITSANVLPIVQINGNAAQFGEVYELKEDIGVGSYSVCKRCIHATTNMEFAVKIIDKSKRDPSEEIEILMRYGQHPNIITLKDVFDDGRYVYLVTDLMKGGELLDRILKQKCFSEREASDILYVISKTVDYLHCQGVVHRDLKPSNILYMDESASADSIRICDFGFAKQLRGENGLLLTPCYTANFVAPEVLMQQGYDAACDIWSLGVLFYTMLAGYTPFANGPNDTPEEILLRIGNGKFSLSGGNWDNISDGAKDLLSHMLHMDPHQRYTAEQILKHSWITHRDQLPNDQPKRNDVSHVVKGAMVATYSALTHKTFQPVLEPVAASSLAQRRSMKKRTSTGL
5'-AMP-activated protein kinase catalytic subunit alpha-1 (Homo sapiens), sequence (Q13131 whole entry, looked up): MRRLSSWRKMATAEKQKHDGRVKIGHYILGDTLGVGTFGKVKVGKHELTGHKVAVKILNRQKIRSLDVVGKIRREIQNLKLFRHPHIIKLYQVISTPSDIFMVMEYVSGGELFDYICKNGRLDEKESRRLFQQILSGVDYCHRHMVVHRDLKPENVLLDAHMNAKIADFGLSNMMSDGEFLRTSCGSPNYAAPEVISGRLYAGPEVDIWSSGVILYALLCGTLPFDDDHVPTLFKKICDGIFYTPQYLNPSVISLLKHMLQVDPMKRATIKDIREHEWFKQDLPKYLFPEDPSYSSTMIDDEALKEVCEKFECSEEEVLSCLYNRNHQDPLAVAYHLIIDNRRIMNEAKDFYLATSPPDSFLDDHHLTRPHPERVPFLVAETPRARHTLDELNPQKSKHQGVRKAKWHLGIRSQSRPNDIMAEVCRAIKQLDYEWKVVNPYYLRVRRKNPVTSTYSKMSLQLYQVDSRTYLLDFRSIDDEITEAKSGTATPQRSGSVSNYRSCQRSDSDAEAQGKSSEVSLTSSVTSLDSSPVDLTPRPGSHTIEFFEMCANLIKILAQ
5'-AMP-activated protein kinase catalytic subunit alpha-2 (Homo sapiens), sequence (P54646 whole entry, looked up): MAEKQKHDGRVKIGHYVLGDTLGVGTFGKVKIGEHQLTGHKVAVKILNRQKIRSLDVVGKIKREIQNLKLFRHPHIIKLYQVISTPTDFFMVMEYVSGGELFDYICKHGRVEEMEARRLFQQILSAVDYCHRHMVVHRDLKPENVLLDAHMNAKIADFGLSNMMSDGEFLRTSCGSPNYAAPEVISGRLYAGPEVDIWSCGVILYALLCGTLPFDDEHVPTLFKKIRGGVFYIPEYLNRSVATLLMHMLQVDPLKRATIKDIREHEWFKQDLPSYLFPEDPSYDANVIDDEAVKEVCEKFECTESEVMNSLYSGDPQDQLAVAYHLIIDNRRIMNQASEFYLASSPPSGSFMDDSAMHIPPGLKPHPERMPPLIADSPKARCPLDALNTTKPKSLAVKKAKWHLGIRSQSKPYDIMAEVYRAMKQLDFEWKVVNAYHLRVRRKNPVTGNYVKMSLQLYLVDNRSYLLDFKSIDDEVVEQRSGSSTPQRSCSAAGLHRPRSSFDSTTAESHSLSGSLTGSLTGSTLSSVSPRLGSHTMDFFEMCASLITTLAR

SMILES	inhibition [1] [%]	inhibition [2] [%]	inhibition [3] [%]	inhibition [4] [%]	inhibition [5] [%]	inhibition [6] [%]	inhibition [7] [%]	inhibition [8] [%]	inhibition [9] [%]	inhibition [10] [%]	inhibition [11] [%]	inhibition [12] [%]	inhibition [13] [%]	inhibition [14] [%]	inhibition [15] [%]	inhibition [16] [%]	inhibition [17] [%]	inhibition [18] [%]	inhibition [19] [%]	inhibition [20] [%]
COC(=O)Nc1nc2ccc(Oc3ccc(NC(=O)Nc4cccc(Cl)c4)cc3)cc2[nH]1	-1.02	0.53	0.15	1.28	-2.41	0.38	0.61	0.94	0.58	1.29	2.32	1.13	-0.04	-0.24	-0.19	1.18	0.86	0.74	0.72	-1.44
CCN1CCC(CC(=O)Nc2n[nH]c3nnc(-c4cccc(F)c4F)cc23)CC1	1.38	0.53	0.29	-3.94	1.93	0.82	4.18	2.47	3.36	2.36	5.17	-1.66	1.56	-0.52	3.84	2.07	-0.1	1.6	-1.42	3.17
Fc1ccc(-c2nn3ncccc3c2-c2ccnc(Nc3ccc4c(c3)OCCO4)n2)cc1	5.49	3.85	3.42	0.17	0.65	4.45	0.8	3	1.48	3.53	4.39	-3.69	-0.79	0.48	-0.53	0.21	-0.44	-0.07	8.91	3.81
COc1cccc(-c2c[nH]c3c(N/N=C/c4ccncc4)ncnc23)c1	10.6	4.36	19.1	4.85	18.2	2.69	1.84	1.39	6.84	0.02	7.68	4.85	38.5	3.83	21.4	4.82	29.8	2.11	4.07	3.48
COC(=O)c1sc(-n2cnc3cc(OC)c(OC)cc32)cc1OCc1ccccc1C(F)(F)F	1.66	2.5	4.04	1.44	1.94	2.58	1.46	3.84	8.18	-0.41	5.51	18.4	47.1	0.92	2.12	2.43	4.63	0.66	2.52	5.18
c1ccc(-c2nc3n(c2-c2ccc4c(c2)OCO4)CCC3)nc1	0.77	1.69	3.45	2.66	2.94	2.37	3.36	1.01	2.34	3.38	3.64	4.41	-1.66	1.42	2.54	1.52	4.23	0.16	0.16	-0.46
Cc1cccc2c1NC(=O)/C2=N\Nc1ccc(S(N)(=O)=O)cc1	2.27	0.42	3.23	2.93	3.69	0.3	-0.24	2.8	4.3	0.95	4.04	4.52	19	1.12	3.16	0.94	4.49	0.23	1.75	4.56
